# In PubChem BioAssay (Tox21):
# Several values for one entry are separate records, joined by “and”; a condition that tells them apart may be missing. Identical values can stand only once. Inconclusive results are not listed. Where a call stands in place of a potency, no number is given. A structure can be active in one record and inactive in another. Activity calls are given as the source filed them. Unless noted, calls come from the whole dose curve; as a rule, active = well fitted curve in the direction sought with a large enough effect in the repeat runs; inconclusive = weak or mixed curves; inactive = no such curve, though single readings can be large; an effect the other way counts as inactive or inconclusive.
# What was measured:
# [1] = qHTS assay to identify small molecule antagonists of the glucocorticoid receptor (GR) signaling pathway - cell viability counter screen (AID 720693); details: GR-bla HeLa viability, CellTiter-Glo luminescence, 18 h, with 5 nM dexamethasone present; series mostly up to 58.5 µM; note: nearly all actives have a fitted effect of over 55% in size; note: potency is the fitted concentration of half-maximal effect
# [2] = qHTS assay for identifying genotoxic compounds that show differential cytotoxicity against isogenic chicken DT40 cell lines with known DNA damage response pathways - Rev3 mutant cell line (AID 743014); details: chicken DT40 Rev3-/- viability, CellTiter-Glo, 40 h; series mostly up to 68.4 µM; note: nearly all actives have a fitted effect of over 55% in size; note: potency is the fitted concentration of half-maximal effect
# [3] = qHTS assay for identifying genotoxic compounds that show differential cytotoxicity against isogenic chicken DT40 cell lines with known DNA damage response pathways - Rad54/Ku70 mutant cell line (AID 743015); details: DT40 Rad54/Ku70 mutant viability, CellTiter-Glo, 40 h; series mostly up to 66.8 µM; note: nearly all actives have a fitted effect of over 60% in size; note: potency is the fitted concentration of half-maximal effect
# [4] = qHTS assay to identify small molecule antagonists of the androgen receptor (AR) signaling pathway - cell viability counter screen (AID 743033; note: nearly all actives have a fitted effect of over 45% in size; note: potency is the fitted concentration of half-maximal effect); details: AR-bla HEK293 viability, CellTiter-Glo luminescence, 16 h; series mostly up to 58.5 µM
# [5] = qHTS assay to identify small molecule antagonists of the androgen receptor (AR) signaling pathway using the MDA cell line - cell viability counter screen (AID 743041; note: nearly all actives have a fitted effect of over 45% in size); details: MDA-kb2 viability, CellTiter-Fluor, 16 h, cells co-treated with R1881 androgen agonist; series mostly up to 70.3 µM
# In short: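 Cytotoxicity counter screen: MDA-kb2 AR-luc cells, compound + R1881, 16 h, 37C, 0% CO2; CellTiter-Fluor added at 15.5 h, fluorescence read after 30 min.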
# [6] = target: Androgen receptor (Homo sapiens) (UniProt P10275); assay: qHTS assay to identify small molecule antagonists of the androgen receptor (AR) signaling pathway (AID 743035; active = well fitted inhibition curve with a large enough effect in the signal ratio in the repeat runs, not every such curve was filed as active; the % refers to the signal ratio; note: potency is the fitted concentration of half-maximal effect); details: HEK293 AR-UAS-bla, R1881-stimulated, beta-lactamase FRET, 16 h; series mostly up to 58.5 µM
# Sequence of Androgen receptor (Homo sapiens) (P10275 whole entry, looked up): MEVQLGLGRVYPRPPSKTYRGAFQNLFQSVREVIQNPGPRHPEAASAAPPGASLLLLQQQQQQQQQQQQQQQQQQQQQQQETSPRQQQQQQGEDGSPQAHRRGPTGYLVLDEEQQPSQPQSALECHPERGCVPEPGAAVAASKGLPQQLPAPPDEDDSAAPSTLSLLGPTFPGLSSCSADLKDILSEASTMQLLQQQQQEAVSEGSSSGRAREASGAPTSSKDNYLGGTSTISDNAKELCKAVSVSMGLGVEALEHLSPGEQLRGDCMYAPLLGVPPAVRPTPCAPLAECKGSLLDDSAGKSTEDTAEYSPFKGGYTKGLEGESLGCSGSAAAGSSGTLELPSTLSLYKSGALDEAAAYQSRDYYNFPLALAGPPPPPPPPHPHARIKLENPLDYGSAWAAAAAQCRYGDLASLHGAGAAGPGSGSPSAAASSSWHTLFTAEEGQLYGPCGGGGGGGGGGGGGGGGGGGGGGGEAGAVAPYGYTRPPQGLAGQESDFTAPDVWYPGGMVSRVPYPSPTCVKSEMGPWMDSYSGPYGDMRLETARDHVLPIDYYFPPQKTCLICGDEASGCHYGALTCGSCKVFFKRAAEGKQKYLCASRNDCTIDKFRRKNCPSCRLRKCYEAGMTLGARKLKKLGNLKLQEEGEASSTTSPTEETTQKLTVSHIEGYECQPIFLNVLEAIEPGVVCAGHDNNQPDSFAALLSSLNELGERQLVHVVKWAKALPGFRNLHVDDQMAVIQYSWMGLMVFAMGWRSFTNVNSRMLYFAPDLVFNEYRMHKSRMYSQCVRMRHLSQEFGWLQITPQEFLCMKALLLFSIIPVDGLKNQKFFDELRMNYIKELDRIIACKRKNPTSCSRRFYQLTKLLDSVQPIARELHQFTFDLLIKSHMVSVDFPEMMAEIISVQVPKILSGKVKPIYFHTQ
# In short: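 In this cell-based reporter screen, compounds were tested in concentration series against R1881-activated HEK293 cells expressing beta-lactamase under UAS control; after 16 h at 37C, FRET substrate was added and fluorescence read 2 h later.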
# [7] = target: Androgen receptor (Homo sapiens) (UniProt P10275); assay: qHTS assay to identify small molecule agonists of the androgen receptor (AR) signaling pathway (AID 743036; active = well fitted activation curve with a large enough effect in the signal ratio in the repeat runs, with a control signal flat, not every such curve was filed as active; the % refers to the signal ratio); details: HEK293 AR-UAS-bla GripTite, beta-lactamase FRET ratio, 16 h; series mostly up to 62.4 µM
# In short: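 In this Tox21 qHTS, 2,000 HEK293 AR-bla cells per well were incubated with compounds for 16 h at 37C and 5% CO2. Fluorescence intensity was recorded 2 h after adding LiveBLAzer B/G FRET substrate at room temperature.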
# [8] = target: Androgen receptor (Homo sapiens) (UniProt P10275); assay: qHTS assay to identify small molecule agonists of the androgen receptor (AR) signaling pathway using the MDA cell line (AID 743040; note: nearly all actives have a fitted effect of over 20% in size); details: MDA-kb2 AR-luc cells, MMTV luciferase, 16 h; at 70.3 µM (top of the series); stronger effect = higher value
# In short: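 Luciferase read-out, ONE-Glo, 30 min RT. Cells: MDA-kb2 AR-luc, MMTV promoter with AR and GR response elements. Compound exposure 16 h, 37C, 0% CO2, after 5 h pre-incubation. qHTS agonist mode.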
# [9] = target: Androgen receptor (Homo sapiens) (UniProt P10275); assay: qHTS assay to identify small molecule antagonists of the androgen receptor (AR) signaling pathway using the MDA cell line (AID 743042; note: nearly all actives have a fitted effect of over 55% in size); details: MDA-kb2 AR-luc, MMTV luciferase, R1881 antagonist, 16 h; series mostly up to 70.3 µM
# In short: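 MDA-kb2 breast carcinoma cells carrying MMTV-luciferase (AR/GR responsive) were co-treated with compounds and the agonist R1881 for 16 h at 37C. Inhibition read as ONE-Glo luminescence; CellTiter-Fluor fluorescence measured in parallel for cytotoxicity.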
smiles,measurement,setting,value
CCC[CH2][Sn]([Cl])([CH2]CCC)[CH2]CCC,Potency,[1],1.1 µM (active)
same,Potency,[2],434 nM (active) and 344 nM (active)
same,Potency,[3],487 nM (active) and 386 nM (active)
same,Potency,[4],618 nM (active) and 1.1 µM (active)
CCCCCCCCCCCCCl,Potency,[1],inactive
same,Potency,[2],inactive
same,Potency,[4],inactive
same,Potency,[5],inactive
CC(C)=CC1C(C(=O)OCN2C(=O)C3=C(CCCC3)C2=O)C1(C)C (centres undefined),Potency,[1],inactive
same,Potency,[2],inactive
same,Potency,[3],27.3 µM (active)
same,Potency,[4],inactive
same,Potency,[6],43.6 µM (active)
same,Potency,[7],inactive
same,activity change,[8],7.43% (inactive) and -10.5% (inactive)
same,Potency,[5],inactive
same,Potency,[9],inactive
Cc1cccc(N=Nc2ccc(N(C)C)cc2)c1,Potency,[1],inactive
same,Potency,[2],inactive and 27.3 µM (active)
same,Potency,[4],inactive
same,Potency,[5],inactive
Cc1cc(Cl)ccc1N=CN(C)C,Potency,[1],inactive
same,Potency,[2],inactive
same,Potency,[3],inactive
same,Potency,[4],inactive
ClC(Cl)=C(Cl)C(Cl)=C(Cl)Cl,Potency,[1],inactive
same,Potency,[2],inactive
same,Potency,[3],inactive
same,Potency,[4],inactive
same,Potency,[5],inactive
Clc1ccccc1-c1nnc(-c2ccccc2Cl)nn1,Potency,[1],inactive
same,Potency,[2],inactive
same,Potency,[4],inactive
CCCCCCCCCC(CC)c1ccc(S(=O)(=O)O)cc1 (centres undefined),Potency,[3],inactive and 30.6 µM (active) and 47.2 µM (active)
same,Potency,[4],inactive
CN(C)P(=O)(N(C)C)N(C)C,Potency,[1],inactive
same,Potency,[2],inactive
same,Potency,[4],inactive
same,Potency,[5],inactive
